According to the supplement of paper PMC11732987, “Enantioselective OTUD7B fragment discovery through chemoproteomics screening and high-throughput optimisation” (Communications Chemistry, 2025):

Columns and labels:
Assay in all cases: log2 ratio of Biotin-Ahx-Ub-VS probe labelling (fragment/DMSO); higher = less target engagement (more negative = stronger competition), active = hit call of the paper (q ≤ 0.05, log2 ratio ≤ -1)
Settings in all cases: compound concentration: 200 uM; treatment time: 3 h
[1] = target: T1, USP19 (UniProt O94966)
T1 sequence (whole entry): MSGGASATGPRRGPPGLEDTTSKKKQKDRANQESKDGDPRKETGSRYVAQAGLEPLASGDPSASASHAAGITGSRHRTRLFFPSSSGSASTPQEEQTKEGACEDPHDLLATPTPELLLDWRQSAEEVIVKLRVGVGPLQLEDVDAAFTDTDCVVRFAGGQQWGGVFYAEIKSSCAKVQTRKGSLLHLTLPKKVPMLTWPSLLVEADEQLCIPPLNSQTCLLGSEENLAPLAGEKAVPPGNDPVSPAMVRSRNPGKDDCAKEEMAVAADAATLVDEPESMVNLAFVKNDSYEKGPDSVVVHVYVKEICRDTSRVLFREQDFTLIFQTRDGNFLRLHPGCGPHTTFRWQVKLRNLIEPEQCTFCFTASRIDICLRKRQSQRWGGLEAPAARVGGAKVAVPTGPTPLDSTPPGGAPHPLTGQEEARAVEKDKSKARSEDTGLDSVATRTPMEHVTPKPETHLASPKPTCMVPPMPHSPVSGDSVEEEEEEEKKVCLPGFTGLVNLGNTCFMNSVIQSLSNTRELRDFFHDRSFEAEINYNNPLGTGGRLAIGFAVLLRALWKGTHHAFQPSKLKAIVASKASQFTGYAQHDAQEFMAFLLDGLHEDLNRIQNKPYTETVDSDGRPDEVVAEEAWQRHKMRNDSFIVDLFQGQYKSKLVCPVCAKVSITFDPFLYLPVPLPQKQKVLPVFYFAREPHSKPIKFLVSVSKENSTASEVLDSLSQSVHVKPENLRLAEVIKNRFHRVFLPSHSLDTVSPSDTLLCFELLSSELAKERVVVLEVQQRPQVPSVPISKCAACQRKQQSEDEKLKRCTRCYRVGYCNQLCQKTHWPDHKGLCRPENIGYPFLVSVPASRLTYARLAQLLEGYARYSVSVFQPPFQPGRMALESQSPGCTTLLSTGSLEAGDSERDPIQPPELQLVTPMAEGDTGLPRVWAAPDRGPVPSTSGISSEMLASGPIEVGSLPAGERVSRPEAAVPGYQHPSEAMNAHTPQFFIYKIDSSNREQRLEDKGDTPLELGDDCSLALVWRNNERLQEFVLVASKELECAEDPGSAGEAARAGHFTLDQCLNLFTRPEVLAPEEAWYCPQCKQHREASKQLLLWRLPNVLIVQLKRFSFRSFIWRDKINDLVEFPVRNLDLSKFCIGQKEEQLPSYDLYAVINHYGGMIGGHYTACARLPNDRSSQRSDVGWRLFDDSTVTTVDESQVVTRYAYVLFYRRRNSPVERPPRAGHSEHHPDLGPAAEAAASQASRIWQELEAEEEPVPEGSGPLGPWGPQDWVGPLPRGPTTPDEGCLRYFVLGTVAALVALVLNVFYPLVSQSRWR
Outline: (§1)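 Triplicate samples of HEK293T lysate, 495 µg each, received fragment at 200 µM or vehicle for 3 h, followed by Biotin-Ahx-Ub-VS (0.5 µM final) for 1 h. After NeutrAvidin enrichment of labelled DUBs and LysC/trypsin digestion, peptides were run by diaPASEF LC-MS/MS. The values are average log2 fragment/vehicle ratios from global-median-normalised Spectronaut label-free quantities, tested by unpaired t-test on proteins having ≥2 unique peptides.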

[2] = target: USP24 (UniProt Q9UPU5)
Outline: as §1

[3] = target: T2, USP25 (UniProt Q9UHP3)
T2 sequence (whole entry): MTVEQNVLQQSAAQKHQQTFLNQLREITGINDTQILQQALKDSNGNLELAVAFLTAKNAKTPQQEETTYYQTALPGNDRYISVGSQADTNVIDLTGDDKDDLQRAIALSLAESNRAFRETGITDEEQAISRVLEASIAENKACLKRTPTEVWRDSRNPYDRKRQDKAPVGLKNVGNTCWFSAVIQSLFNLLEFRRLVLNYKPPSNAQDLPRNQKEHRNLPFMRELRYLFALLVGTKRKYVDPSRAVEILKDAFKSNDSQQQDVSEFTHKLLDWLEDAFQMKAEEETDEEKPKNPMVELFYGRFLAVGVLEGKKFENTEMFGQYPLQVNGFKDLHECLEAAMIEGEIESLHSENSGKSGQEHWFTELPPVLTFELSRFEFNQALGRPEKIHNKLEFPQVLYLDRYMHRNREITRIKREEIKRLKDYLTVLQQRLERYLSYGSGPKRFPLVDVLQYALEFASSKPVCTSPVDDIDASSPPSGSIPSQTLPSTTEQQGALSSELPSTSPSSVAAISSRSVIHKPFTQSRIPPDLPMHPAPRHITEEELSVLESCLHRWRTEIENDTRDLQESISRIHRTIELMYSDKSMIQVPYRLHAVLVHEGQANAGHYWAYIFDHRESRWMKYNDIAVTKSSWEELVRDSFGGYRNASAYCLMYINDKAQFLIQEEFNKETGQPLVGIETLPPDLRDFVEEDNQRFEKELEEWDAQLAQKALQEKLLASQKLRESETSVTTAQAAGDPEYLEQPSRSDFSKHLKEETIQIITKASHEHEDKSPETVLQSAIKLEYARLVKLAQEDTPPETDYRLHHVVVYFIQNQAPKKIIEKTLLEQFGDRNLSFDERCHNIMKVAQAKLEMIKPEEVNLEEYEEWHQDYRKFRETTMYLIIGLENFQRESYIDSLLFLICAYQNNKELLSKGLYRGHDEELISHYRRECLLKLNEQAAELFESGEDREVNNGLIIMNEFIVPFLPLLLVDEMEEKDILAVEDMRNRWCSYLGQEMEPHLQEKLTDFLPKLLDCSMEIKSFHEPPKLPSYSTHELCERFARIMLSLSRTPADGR
Outline: as §1

[4] = target: T3, USP28 (UniProt Q96RU2)
T3 sequence (whole entry): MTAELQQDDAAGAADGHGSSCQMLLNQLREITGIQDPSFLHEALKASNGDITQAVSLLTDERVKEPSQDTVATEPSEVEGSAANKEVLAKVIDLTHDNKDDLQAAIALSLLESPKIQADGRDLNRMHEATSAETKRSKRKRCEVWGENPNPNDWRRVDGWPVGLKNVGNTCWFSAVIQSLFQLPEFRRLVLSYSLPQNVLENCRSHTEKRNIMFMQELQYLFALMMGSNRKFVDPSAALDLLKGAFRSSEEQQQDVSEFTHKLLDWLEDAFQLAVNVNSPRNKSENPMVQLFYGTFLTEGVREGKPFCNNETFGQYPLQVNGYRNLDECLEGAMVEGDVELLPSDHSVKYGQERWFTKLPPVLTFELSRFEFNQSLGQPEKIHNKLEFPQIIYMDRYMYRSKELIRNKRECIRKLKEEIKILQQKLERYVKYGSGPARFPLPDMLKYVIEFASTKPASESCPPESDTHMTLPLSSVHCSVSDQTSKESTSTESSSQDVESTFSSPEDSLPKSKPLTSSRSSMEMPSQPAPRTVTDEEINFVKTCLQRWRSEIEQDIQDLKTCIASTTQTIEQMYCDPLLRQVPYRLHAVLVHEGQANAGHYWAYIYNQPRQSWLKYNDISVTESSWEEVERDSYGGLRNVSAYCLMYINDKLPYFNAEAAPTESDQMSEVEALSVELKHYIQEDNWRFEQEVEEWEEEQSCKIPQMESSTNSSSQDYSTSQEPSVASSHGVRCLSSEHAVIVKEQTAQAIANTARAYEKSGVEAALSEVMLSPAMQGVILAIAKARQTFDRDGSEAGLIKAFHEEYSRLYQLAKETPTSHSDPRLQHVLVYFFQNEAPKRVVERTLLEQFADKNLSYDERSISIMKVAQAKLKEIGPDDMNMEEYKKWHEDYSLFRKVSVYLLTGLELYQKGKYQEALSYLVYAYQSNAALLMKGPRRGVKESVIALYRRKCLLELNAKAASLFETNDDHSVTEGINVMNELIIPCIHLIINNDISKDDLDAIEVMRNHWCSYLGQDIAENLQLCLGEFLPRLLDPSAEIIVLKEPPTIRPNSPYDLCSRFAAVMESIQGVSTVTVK
Outline: as §1

Measured: log2 ratio of Biotin-Ahx-Ub-VS probe labelling

Chain of USP24 (Q9UPU5 whole entry): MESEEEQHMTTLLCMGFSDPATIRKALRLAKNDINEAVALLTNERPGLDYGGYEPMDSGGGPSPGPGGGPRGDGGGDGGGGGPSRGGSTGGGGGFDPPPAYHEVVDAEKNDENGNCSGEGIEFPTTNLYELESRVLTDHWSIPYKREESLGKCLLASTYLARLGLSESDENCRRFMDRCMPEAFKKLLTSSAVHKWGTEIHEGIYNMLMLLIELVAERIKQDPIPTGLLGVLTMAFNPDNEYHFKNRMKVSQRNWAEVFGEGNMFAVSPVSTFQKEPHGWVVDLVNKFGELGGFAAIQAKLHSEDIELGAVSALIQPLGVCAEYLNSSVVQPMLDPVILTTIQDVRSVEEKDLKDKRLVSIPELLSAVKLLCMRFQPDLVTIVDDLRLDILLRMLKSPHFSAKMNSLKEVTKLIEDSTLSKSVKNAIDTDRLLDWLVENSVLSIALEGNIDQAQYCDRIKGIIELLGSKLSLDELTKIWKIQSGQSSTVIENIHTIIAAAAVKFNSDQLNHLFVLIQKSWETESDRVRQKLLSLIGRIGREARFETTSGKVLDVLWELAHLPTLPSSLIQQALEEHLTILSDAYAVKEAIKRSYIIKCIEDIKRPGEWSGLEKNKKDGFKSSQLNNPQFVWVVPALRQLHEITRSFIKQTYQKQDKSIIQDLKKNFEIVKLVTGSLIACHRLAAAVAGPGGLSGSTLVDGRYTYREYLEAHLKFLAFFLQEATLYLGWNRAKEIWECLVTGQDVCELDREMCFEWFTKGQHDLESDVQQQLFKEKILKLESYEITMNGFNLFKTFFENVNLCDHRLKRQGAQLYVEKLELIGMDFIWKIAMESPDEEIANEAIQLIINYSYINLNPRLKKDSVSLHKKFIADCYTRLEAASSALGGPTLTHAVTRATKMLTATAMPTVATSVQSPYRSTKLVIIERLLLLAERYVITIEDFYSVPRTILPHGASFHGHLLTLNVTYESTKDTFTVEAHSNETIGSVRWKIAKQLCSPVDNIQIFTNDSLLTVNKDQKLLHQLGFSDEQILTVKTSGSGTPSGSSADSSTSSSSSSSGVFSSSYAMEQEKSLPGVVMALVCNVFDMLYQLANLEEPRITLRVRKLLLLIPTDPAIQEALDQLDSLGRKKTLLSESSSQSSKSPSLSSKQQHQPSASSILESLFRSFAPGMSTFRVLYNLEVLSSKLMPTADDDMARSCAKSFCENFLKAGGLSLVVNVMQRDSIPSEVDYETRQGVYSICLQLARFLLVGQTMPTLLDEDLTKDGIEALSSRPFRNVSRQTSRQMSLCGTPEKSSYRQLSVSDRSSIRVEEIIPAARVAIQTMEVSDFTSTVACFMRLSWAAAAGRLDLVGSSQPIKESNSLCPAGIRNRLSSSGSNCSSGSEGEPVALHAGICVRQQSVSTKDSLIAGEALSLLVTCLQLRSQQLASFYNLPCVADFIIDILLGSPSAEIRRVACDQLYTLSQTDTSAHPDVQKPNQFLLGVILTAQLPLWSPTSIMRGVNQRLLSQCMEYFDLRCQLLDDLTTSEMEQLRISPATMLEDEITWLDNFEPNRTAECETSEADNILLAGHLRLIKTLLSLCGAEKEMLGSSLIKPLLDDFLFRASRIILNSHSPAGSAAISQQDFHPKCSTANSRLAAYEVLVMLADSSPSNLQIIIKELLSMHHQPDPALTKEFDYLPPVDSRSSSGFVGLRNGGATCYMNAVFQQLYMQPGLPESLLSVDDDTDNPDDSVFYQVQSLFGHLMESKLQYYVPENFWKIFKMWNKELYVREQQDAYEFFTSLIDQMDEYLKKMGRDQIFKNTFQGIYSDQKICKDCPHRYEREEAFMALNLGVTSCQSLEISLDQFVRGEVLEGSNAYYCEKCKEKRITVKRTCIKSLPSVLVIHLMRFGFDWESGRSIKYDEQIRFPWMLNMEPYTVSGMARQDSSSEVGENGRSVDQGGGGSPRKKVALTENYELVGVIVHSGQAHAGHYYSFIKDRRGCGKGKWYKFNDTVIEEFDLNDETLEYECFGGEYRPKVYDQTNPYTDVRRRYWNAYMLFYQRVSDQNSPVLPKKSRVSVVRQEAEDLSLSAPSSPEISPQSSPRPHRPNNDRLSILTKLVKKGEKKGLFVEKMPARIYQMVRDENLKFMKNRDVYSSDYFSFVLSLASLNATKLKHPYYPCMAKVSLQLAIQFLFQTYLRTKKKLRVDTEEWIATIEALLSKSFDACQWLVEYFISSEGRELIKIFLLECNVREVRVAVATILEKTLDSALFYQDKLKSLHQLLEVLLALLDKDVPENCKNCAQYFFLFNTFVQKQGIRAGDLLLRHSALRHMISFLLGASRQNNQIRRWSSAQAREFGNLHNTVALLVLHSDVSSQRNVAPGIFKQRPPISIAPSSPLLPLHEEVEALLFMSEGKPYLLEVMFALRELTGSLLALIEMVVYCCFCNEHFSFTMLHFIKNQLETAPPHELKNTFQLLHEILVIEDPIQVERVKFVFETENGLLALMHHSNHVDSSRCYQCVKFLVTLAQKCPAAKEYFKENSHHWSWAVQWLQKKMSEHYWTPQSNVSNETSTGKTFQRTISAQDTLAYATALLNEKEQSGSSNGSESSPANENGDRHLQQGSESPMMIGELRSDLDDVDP

O=C(CCl)NCc1ccc(N2CCOCC2)c(F)c1
inactive: [1] 0.108 | [2] 0.223 | [3] -0.255 | [4] -0.606
